The source of these data is PubChem BioAssay (EPA / NIEHS).

Read-out in assay [1]: Pyruvate Dehydrogenase Kinase 4 (PDK4), PDK4 (gene 5166)
The assay can be described thus: LTEA_HepaRG_PDK4: Life Technologies and Expression Analysis (LTEA) Assay for Pyruvate Dehydrogenase Kinase 4 (PDK4) using HepaRG (AID 2283525). Conditions: mRNA level, 48 h; actives raise or lower the signal. The essentials: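 HepaRG cells plated 48 h, then switched to serum-free induction medium and exposed in duplicate for 48 h to 8 half-log concentrations from 100 uM in 0.5% DMSO. PDK4 mRNA measured by qRT-PCR, normalized to ACTB, GAPDH and POLR2A; bidirectional fit versus DMSO.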

Read-out in assay [2]: NAD(P)H dehydrogenase [quinone] 1 (NQO1), NQO1 (gene 1728)
The assay can be described thus: LTEA_HepaRG_NQO1: Life Technologies and Expression Analysis (LTEA) Assay for NAD(P)H dehydrogenase [quinone] 1 (NQO1) using HepaRG (AID 2283526). Conditions: mRNA level, 48 h; actives raise or lower the signal. The essentials: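 Differentiated HepaRG cells, plated 48 h and then switched to serum-free induction medium, were exposed in duplicate for 48 h to 8-point half-log concentrations up to 100 uM in 0.5% DMSO. mRNA measured by qRT-PCR, normalized to ACTB, GAPDH, POLR2A; bidirectional fit versus DMSO.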

Read-out in assay [3]: succinate dehydrogenase complex iron sulfur subunit B (SDHB), SDHB (gene 6390)
The assay can be described thus: LTEA_HepaRG_SDHB: Life Technologies and Expression Analysis (LTEA) Assay for succinate dehydrogenase complex iron sulfur subunit B (SDHB) using HepaRG (AID 2283528). Conditions: mRNA level, 48 h; actives raise or lower the signal. In short, it runs like this: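 A human HepaRG culture in serum-free induction medium received test chemicals for 48 h over an eight-point range capped at 100 uM. SDHB expression change was quantified by qRT-PCR.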

Read-out in assay [4]: Signal transducer and activator of transcription 3 (Homo sapiens) (UniProt P40763)
The assay can be described thus: LTEA_HepaRG_STAT3: Life Technologies and Expression Analysis (LTEA) Assay for Signal transducer and activator of transcription (STAT3) using HepaRG (AID 2283529). Conditions: mRNA level, 48 h; actives raise or lower the signal. In short, it runs like this:
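Differentiated HepaRG cells, serum-free induction medium, dosed 48 h in duplicate, 8 half-log concentrations from 100 uM in 0.5% DMSO. STAT3 mRNA by qRT-PCR, normalised to ACTB, GAPDH, POLR2A; bidirectional fit versus DMSO.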

Read-out in assay [5]: sulfotransferase 2A1 (SULT2A1), SULT2A1 (gene 6822)
Kind of assay: LTEA_HepaRG_SULT2A1: Life Technologies and Expression Analysis (LTEA) Assay for sulfotransferase 2A1 (SULT2A1) using HepaRG (AID 2283531). Conditions: mRNA level, 48 h; actives raise or lower the signal. The essentials: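 Cells were plated and cultured 48 h, switched to serum-free induction medium, then dosed in duplicate for 48 h (8 concentrations, max 100 uM). RNA was isolated and SULT2A1 expression measured by qRT-PCR; gain or loss of signal fitted relative to DMSO.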

Read-out in assay [6]: Transforming Growth Factor (TGFA), TGFA (gene 7039)
Kind of assay: LTEA_HepaRG_TGFA: Life Technologies and Expression Analysis (LTEA) Assay for Transforming Growth Factor (TGFA) using HepaRG (AID 2283532). Conditions: mRNA level, 48 h; actives raise or lower the signal. The essentials:
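Differentiated HepaRG cells exposed 48 hours in serum-free induction medium, 0.5% DMSO vehicle, 8-point half-log series from 100 uM, in duplicate. TGFA mRNA by TaqMan qRT-PCR, normalised to ACTB, GAPDH, POLR2A; bidirectional fit versus DMSO.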

Read-out in assay [7]: Transforming Growth Factor (TGFB1), TGFB1 (gene 7040)
Kind of assay: LTEA_HepaRG_TGFB1: Life Technologies and Expression Analysis (LTEA) Assay for Transforming Growth Factor (TGFB1) Transporter using HepaRG (AID 2283533). Conditions: mRNA level, 48 h; actives raise or lower the signal. In short, it runs like this: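 Expression change of TGFB1 in human HepaRG cells is measured after a 48 h chemical exposure, up to 100 uM in 0.5% DMSO vehicle. Curves are fitted in both directions relative to the DMSO baseline.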

Read-out in assay [8]: Tumor necrosis factor receptor 1 (TNFRSF1A), TNFRSF1A (gene 7132)
The assay can be described thus: LTEA_HepaRG_TNFRSF1A: Life Technologies and Expression Analysis (LTEA) Assay for Tumor necrosis factor receptor 1 (TNFRSF1A) using HepaRG (AID 2283535). Conditions: mRNA level, 48 h; actives raise or lower the signal. The essentials: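 Expression of TNFRSF1A in human HepaRG liver cells was measured by qRT-PCR 48 h after chemical dosing (maximum 100 uM). Bidirectional curve fitting used 0.5% DMSO as baseline.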

Read-out in assay [9]: Thyroid Hormone Responsive (THRSP), THRSP (gene 7069)
The assay can be described thus: LTEA_HepaRG_THRSP: Life Technologies and Expression Analysis (LTEA) Assay for Thyroid Hormone Responsive (THRSP) using HepaRG (AID 2283536). Conditions: mRNA level, 48 h; actives raise or lower the signal. In short, it runs like this:
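Differentiated HepaRG cells treated 48 h in serum-free induction medium with 8 half-log concentrations up to 100 uM (0.5% DMSO), duplicates. THRSP mRNA by TaqMan qRT-PCR normalised to ACTB, GAPDH, POLR2A; bidirectional fit versus DMSO.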

Read-out in assay [10]: Cellular tumor antigen p53 (Homo sapiens) (UniProt P04637)
The assay can be described thus: LTEA_HepaRG_TP53: Life Technologies and Expression Analysis (LTEA) Assay for Tumor Protein P53 (TP53) using HepaRG (AID 2283537). Conditions: mRNA level, 48 h; actives raise or lower the signal. The essentials: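 Gain or loss of TP53 mRNA signal is scored relative to 0.5% DMSO after 48 h chemical treatment of HepaRG liver cells, tested in duplicate at eight half-log concentrations up to 100 uM.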

Read-out in assay [11]: UDP glucuronosyltransferase (UGT1A1), UGT1A1 (gene 54658)
Kind of assay: LTEA_HepaRG_UGT1A1: Life Technologies and Expression Analysis (LTEA) Assay for UDP glucuronosyltransferase (UGT1A1) using HepaRG (AID 2283538). Conditions: mRNA level, 48 h; actives raise or lower the signal. The essentials:
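Differentiated human HepaRG cells in serum-free induction medium were exposed in duplicate for 48 h to eight half-log concentrations up to 100 uM in 0.5% DMSO. UGT1A1 mRNA was quantified by TaqMan qRT-PCR, normalized to ACTB, GAPDH and POLR2A, and fitted bidirectionally against DMSO.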

Read-out in assay [12]: UDP glucuronosyltransferase (UGT1A6), UGT1A6 (gene 54578)
The assay can be described thus: LTEA_HepaRG_UGT1A6: Life Technologies and Expression Analysis (LTEA) Assay for UDP glucuronosyltransferase (UGT1A6) using HepaRG (AID 2283539). Conditions: mRNA level, 48 h; actives raise or lower the signal. The essentials: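 Endpoint is UGT1A6 transcript induction or loss in a human liver cell line, quantified by TaqMan qRT-PCR 48 h after dosing. Concentrations ran from 100 uM downward in half-log steps in 0.5% DMSO; activity was fitted in both directions versus vehicle.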

Read-out in assay [13]: X-box binding protein 1 (XBP1), XBP1 (gene 7494)
The assay can be described thus: LTEA_HepaRG_XBP1: Life Technologies and Expression Analysis (LTEA) Assay for X-box binding protein 1 (XBP1) using HepaRG (AID 2283540). Conditions: mRNA level, 48 h; actives raise or lower the signal. The essentials: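 Human HepaRG monolayers receive test chemical for 48 h across an eight-point half-log series starting at 100 uM. XBP1 mRNA gain or loss is scored against DMSO by qRT-PCR.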

Assay [14] is described as follows: LTEA_HepaRG_LDH_cytotoxicity: Cytotoxicity Assessment in the Life Technologies and Expression Analysis (LTEA) Assay (AID 2283563; active = hit-call score of the fitted dose curve at least 0.9, where 1 is the maximum;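 as to AC50: LDH activity released into spent culture medium as a marker of cell death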). In short, it runs like this: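 Human HepaRG hepatic cells are treated with test chemicals for 48 h at up to 100 uM in 0.5% DMSO. Cytotoxicity is scored from medium LDH against the vehicle control.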
The nature of assay [15]: TOX21_p53_BLA_p2_viability: Viability Assessment in the Tox21 HCT-116 p53 Agonism Beta-lactamase Assay, Phase 2 (AID 2283591; active = hit-call score of the fitted dose curve at least 0.9, where 1 is the maximum;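 also: compound exposure lasted 16 h at 37 °C; actives lower the ATP signal meaning cytotoxicity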). In short, it runs like this: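 HCT116 p53-bla cells, 4000/well, dosed after 5 h plating (217-fold dilution of DMSO stocks) and incubated 16 h at 37C. Viability taken as cellular ATP by CellTiter-Glo luminescence after 30 min RT; signal loss marks cytotoxicity.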

In assay [16] the target is Cellular tumor antigen p53 (Homo sapiens) (UniProt P04637). The assay can be described thus: TOX21_p53_BLA_p2_ratio: Tox21 HCT-116 p53 Agonism Beta-lactamase Assay, Ratio, Phase 2 (AID 2283592; active = hit-call score of the fitted dose curve at least 0.9, where 1 is the maximum). The essentials: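 An inducible beta-lactamase reporter in HCT116 cells signals p53 pathway activation. After 16 h chemical exposure at 37C, cells load CCF4-AM substrate for 2 h at room temperature; activity is the cleaved/uncleaved emission ratio relative to DMSO.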
Chain of Cellular tumor antigen p53 (Homo sapiens) (P04637 whole entry, looked up): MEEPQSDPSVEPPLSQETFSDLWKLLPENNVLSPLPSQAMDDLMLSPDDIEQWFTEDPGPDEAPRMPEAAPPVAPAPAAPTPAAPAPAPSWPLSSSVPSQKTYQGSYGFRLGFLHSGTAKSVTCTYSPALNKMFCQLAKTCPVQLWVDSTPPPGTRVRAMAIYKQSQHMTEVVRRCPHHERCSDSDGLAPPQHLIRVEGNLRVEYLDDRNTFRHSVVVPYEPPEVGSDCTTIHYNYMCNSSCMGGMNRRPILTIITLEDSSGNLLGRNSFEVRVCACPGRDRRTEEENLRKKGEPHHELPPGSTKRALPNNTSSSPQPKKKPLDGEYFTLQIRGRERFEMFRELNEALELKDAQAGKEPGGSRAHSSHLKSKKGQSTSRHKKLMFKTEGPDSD

Assay [17] can be described thus: TOX21_p53_BLA_p3_viability: Viability Assessment in the Tox21 HCT-116 p53 Agonism Beta-lactamase Assay, Phase 3 (AID 2283593; active = hit-call score of the fitted dose curve at least 0.9, where 1 is the maximum;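 also: cells exposed to compound for 16 h before reading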). In short, it runs like this: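 HCT116 cells, 4000/well, dosed 5 h after plating by pin transfer (217-fold dilution from DMSO stock) and incubated 16 h at 37C, 5% CO2. Viability read as ATP luminescence with CellTiter-Glo after 30 min at room temperature.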

Assay [18] in a line: ATG_XTT_Cytotoxicity: Cytotoxicity Assessment in the Attagene TRANS-FACTORIAL HepG2 Assay (AID 2283584; active = hit-call score of the fitted dose curve at least 0.9, where 1 is the maximum). The essentials: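 Transfect HepG2 with GAL4-UAS reporter units, dose compound, incubate 24 h, then measure viable cell number by XTT. Fit concentration response against DMSO baseline.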
Read-out in assay [19]: solute carrier (SLCO1B1), SLCO1B1 (gene 10599)
The assay can be described thus: LTEA_HepaRG_SLCO1B1: Life Technologies and Expression Analysis (LTEA) Assay for solute carrier (SLCO1B1) using HepaRG (AID 2283530). Conditions: mRNA level, 48 h; actives raise or lower the signal. In short, it runs like this:
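Gain or loss of SLCO1B1 mRNA is fitted against the 0.5% DMSO vehicle in human HepaRG liver cells treated 48 h at up to 100 uM in half-log steps. Expression comes from qRT-PCR normalized to endogenous controls.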

Each structure is given as a SMILES string. Results filed as inconclusive are left out. Active and inactive are the calls of the source. The calls were made as follows, unless noted: active = hit-call score of the fitted dose curve at least 0.9, where 1 is the maximum; inactive = score below 0.9.

Chain of Signal transducer and activator of transcription 3 (Homo sapiens) (P40763 whole entry, looked up): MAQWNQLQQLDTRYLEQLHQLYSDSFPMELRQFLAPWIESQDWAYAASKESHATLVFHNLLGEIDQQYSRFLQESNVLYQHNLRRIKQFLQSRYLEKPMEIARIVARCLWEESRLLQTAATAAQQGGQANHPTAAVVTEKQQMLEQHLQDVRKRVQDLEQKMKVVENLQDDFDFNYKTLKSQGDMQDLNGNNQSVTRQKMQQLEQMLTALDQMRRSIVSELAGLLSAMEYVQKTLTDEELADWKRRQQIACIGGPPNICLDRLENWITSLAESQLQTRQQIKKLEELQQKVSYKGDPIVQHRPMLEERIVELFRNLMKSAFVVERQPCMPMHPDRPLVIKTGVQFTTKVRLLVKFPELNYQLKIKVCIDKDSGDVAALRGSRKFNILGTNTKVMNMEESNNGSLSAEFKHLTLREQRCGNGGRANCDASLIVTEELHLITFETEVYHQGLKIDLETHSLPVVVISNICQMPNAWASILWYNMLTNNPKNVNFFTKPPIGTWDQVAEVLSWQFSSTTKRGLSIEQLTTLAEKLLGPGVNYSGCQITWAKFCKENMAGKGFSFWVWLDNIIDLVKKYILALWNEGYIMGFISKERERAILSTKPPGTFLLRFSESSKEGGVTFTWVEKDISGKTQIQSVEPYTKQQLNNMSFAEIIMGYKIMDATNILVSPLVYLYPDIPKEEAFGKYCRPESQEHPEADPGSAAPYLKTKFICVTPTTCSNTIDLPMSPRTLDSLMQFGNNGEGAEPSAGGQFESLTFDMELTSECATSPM

With `CCOS(=O)(=O)OCC`, the result in [1], in assay [2], in [3], in assay [4], in assay [5] and in [6] was inactive. For the same compound, the result in assay [7], in [8], in [9], in [10], in assay [11] and in assay [12] was inactive. The call in assay [13], in [14], in [15], in [16] and in assay [17] was inactive.
Regarding `Cc1cccc(N)c1`, the compound was classed as inactive in [1], in assay [2], in assay [3], in [4], in assay [5] and in assay [6]. For the same compound, the result in [7], in [8], in [9], in assay [10], in assay [11] and in [12] was inactive. Moreover, the outcome in assay [13], in [14], in assay [15], in assay [16] and in assay [17] was inactive.
Turning to `CCN(CC)c1ccccc1`, the compound was classed as inactive in assay [1], in [2], in [3], in [4], in assay [5] and in assay [6]. The compound was called inactive in [7], in assay [8], in assay [9], in assay [10], in [11] and in assay [12]. Moreover, the compound was called inactive in assay [13], in assay [14], in [18], in assay [15] and in assay [17].
On to `O=P(Oc1ccccc1)(Oc1ccccc1)Oc1ccccc1`, for which the AC50 in assay [1] is 28.4 µM (active); in assay [7] it was 77.5 µM (active); in [10], 50 µM (active); in assay [11], 3.1 µM (active); in [14], 72.7 µM (active). The compound was called inactive in assay [2], in [3], in assay [4], in [5], in assay [6] and in assay [8]. The call in [9], in assay [12], in [13], in assay [18], in assay [15] and in assay [16] was inactive. The result in assay [17] was inactive.
Take `c1ccc(OP(Oc2ccccc2)Oc2ccccc2)cc1`: the compound was classed as inactive in [1], in [2], in assay [3], in assay [4], in [19] and in [5]. The result in assay [6], in [7], in assay [8], in [9], in [10] and in assay [11] was inactive. Also, the outcome in assay [12], in assay [13], in assay [14], in assay [18] and in [16] was inactive.
With `O=C(O)C1C(C(=O)O)C2(Cl)C(Cl)=C(Cl)C1(Cl)C2(Cl)Cl` (stereo not drawn), the compound was called inactive in assay [1], in [2], in assay [3], in [4], in assay [5] and in assay [6]. For the same compound, the compound was classed as inactive in [7], in assay [8], in assay [9], in assay [10], in [11] and in assay [12]. Moreover, the compound was classed as inactive in assay [13], in [14], in assay [18], in assay [15] and in assay [16].

What is called AC50 is the concentration giving half of the maximal activity seen.
